{"source": "PubChem BioAssay AID924", "about": "(National Center for Advancing Translational Sciences (NCATS), 2007)", "note": "In all, about 130,000 compounds went through this assay and about 1,200 (0.92%) were called active. Roughly 3% stayed inconclusive and do not appear here. For the sample, actives were picked, then their nearest neighbours and some compounds at random. A number with no mark means an inactive call. Calls follow the shape of the dose curve; as a rule, active = well fitted cell-killing curve with a large enough effect; inconclusive = small, poorly fitted or top-dose-only effect; inactive = no such curve, though single readings can be large or run the other way. Potency is read from the fitted curve at half-maximal effect."}
{"assay": "qHTS Screen for Compounds that Selectively Target Cancer Cells with p53 Mutations: Cytotoxicity of p53ts Cells at the Permissive Temperature; also: nearly all actives have a fitted effect of over 55% in size;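 as to activity change, negative = cytotoxicity: 0% = DMSO and -100% = full killing by reference compound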", "conditions": "H1299-p53A138V at 32C, ATP luminescence viability, 24 h; series mostly up to 46.1 µM; activity change, negative = cytotoxicity: at the top concentration", "source_text": "NIH Chemical Genomics Center [NCGC] NIH Molecular Libraries Screening Centers Network [MLSCN] MLSCN Grant: 1 X01 MH079844-01 Assay Submitter (PI): Dr. SUN, YI, University of Michigan NCGC Assay Overview: Synthetic Lethal Screen for Compounds to Kill Cancer Cells with p53 Mutation. Tumor suppressor gene p53 serves as a major cellular barrier against tumorigenesis. […] The goal of this screening is to identify small molecule probes that selectively kill cancer cells with mutations in p53. This screening was carried out using two lines of H1299 lung cancer cells. The H1299-p53 A138V line express a temperature sensitive p53 mutant (p53ts) in which the mutant p53 protein (A138V) is in the mutant confirmation when grown at 39C (the nonpermissive temperature) and in the wild type conformation when grown at 32C (the permissive temperature). A H1299-neo line (p53 null) grown at both 39C and 32C were used as counter-screens to filter out false positive associated with temperature shifting. The small molecular compounds that selectively target mutant p53-containing cancer cells were selected as candidate probes for further study. A cytotoxicity assay based on the measurement of ATP contents in cells was used in this screen. Concentration-responses of all the compounds in the library collection were determined in qHTS using the cell lines and temperature conditions as above.\nNCGC Assay Protocol Summary: Both the H1299-p53A138V and H1299-neo cell lines were provided by Dr.Yi Sun, a PI at the University Michigan. The cells were maintained and cultured at 37C. The resuspended frozen cells were used to plate the cells in the 1536-well assay plates at a density of 600 cells per well in 5 ul medium. The assay plates with the cells were incubated at 37C for 16 to 30 hours before the experiments. The library compounds in DMSO solution were added to the cells in assay plates and incubated 24 hours at 39C (for mutant p53 conformation) or 32C (for normal p53 conformation as control). An ATP_lite assay kit (PerkinElmer) was used to determine the cell viability. Tomaxifen (100uM) was used as the positive control for cell killing. Data were normalized to the controls for basal activity (DMSO only) and 100% killing (100uM tamoxifen). AC50 values were determined from concentration-response data modeled with the standard Hill equation. P53 assay protocol: 1. Reagent; 5 uL H1299-p53A138V or H1299-neo cell cells/well 2. Time; overnight; 37C incubation 3. Compounds; 23 nL; 5.9 nM to 46 uM 4. Controls; 23 nL; Tamoxifen 100 uM 5. Time; 24 hr; 37C incubation 6. Reagent; 3 uL; ATP_Lite reagent 7. Time; 20 min; Room Temperature 8. Detection; Luminescence; Viewlux plate reader Keywords: p53, synthetic lethal, cancer, cell viability, cytotoxicity, H1299 cell line, luminescence, MLSMR, MLSCN, NIH Roadmap, qHTS, NCGC", "units": {"activity change, negative = cytotoxicity": "%"}}
{"smiles": "O=C(CN1C(=O)c2cccnc2Oc2ccc(Cl)cc21)NCCc1ccccc1", "activity change, negative = cytotoxicity": -3.47}
{"smiles": "Cc1cccc(NC(=O)N2CCN(C)c3ncccc32)c1C", "activity change, negative = cytotoxicity": -5.84}
{"smiles": "C/C(=C\\C(=O)c1ccccc1)Nc1cccc(O)c1", "Potency": "10 µM (active)"}
{"smiles": "Cc1ccccc1-n1c(C)cc(/C=C2\\NC(=O)NC2=O)c1C", "Potency": "15.8 µM (active)"}
{"smiles": "CCc1cc2c(cc3c(=O)n(CC(=O)NCc4cccc(Cl)c4)nc(CC)n32)s1", "activity change, negative = cytotoxicity": 9.64}
{"smiles": "Cc1ccccc1N1CC(c2nc3ccccc3[nH]2)CC1=O", "note": "(stereo not given)", "activity change, negative = cytotoxicity": 8.66}
{"smiles": "Cc1ccc(S(=O)(=O)/N=C(/Nc2ccccn2)c2ccc(Cl)cc2)cc1", "activity change, negative = cytotoxicity": -19.2}
{"smiles": "Cc1nc2nc(SCC(=O)NC3CCC(C)CC3)nn2c(C)c1Cc1ccccc1Cl", "note": "(stereo not given)", "activity change, negative = cytotoxicity": 29.1}
{"smiles": "CCOc1ccc(N(Cc2ccccc2)C(=O)c2nc(SCC)ncc2Cl)cc1", "activity change, negative = cytotoxicity": 4.15}
{"smiles": "Cc1nc(-c2ccc(NC(=O)c3cccs3)cc2)cs1", "Potency": "1.26 µM (active)"}
{"smiles": "Cc1nn2c(=O)cc(COC(=O)c3ccccc3NC(=O)COc3ccccc3C)nc2s1", "activity change, negative = cytotoxicity": -2.82}
{"smiles": "Cc1ccccc1Nc1nn2c(=O)c3ccc(C(=O)NCCc4ccc(Cl)cc4)cc3nc2s1", "Potency": "15.8 µM (active)"}
{"smiles": "CC(C)Sc1oc(-c2cccs2)nc1S(=O)(=O)c1ccc(Cl)cc1", "activity change, negative = cytotoxicity": 7.99}
{"smiles": "Cc1cccc(N2CCN(C(=O)CCn3c(=O)c4cccn4c4cccnc43)CC2C)c1", "note": "(stereo not given)", "activity change, negative = cytotoxicity": 3.1}
{"smiles": "COc1ccc(C)cc1N(C)C(=O)c1c(C)oc2ncnc(N3CCOCC3)c12", "activity change, negative = cytotoxicity": 4.57}
{"smiles": "O=C(Nc1ccc(NC(=O)c2cccs2)cn1)c1ccco1", "Potency": "6.31 µM (active)"}
{"smiles": "Fc1ccc2nc(N3CCCCC3)sc2c1", "activity change, negative = cytotoxicity": -9.36}
{"smiles": "O=C(Nc1nc2c(s1)CCCC2)c1ccccc1F", "Potency": "7.94 µM (active)"}
{"smiles": "CCN(CC)c1ccc(NC(=O)CN2CCN(CC(=O)Nc3ccc(Cl)cc3)CC2)cc1", "activity change, negative = cytotoxicity": -4.64}
{"smiles": "COc1ccc2nc(Nc3nc4cc5c(cc4s3)OCCO5)sc2c1", "activity change, negative = cytotoxicity": -17.9}
{"smiles": "Cc1ccc2nc(N3CCN(c4cccc(Cl)c4)CC3)c3nnnn3c2c1", "activity change, negative = cytotoxicity": -2.07}
{"smiles": "CCc1ccc(-c2nnn(Cc3nn[nH]n3)n2)cc1", "activity change, negative = cytotoxicity": -29.7}
{"smiles": "CN1C(=O)c2ccccc2Sc2ccc(NC(=O)Cc3ccc(Cl)cc3)cc21", "activity change, negative = cytotoxicity": 32.9}
{"smiles": "COc1ccc(-n2ncc3c(N4CCc5ccccc54)ncnc32)cc1", "activity change, negative = cytotoxicity": -11.5}
{"smiles": "CCc1ccc2ncc3c(-c4ccc(C)cc4)nn(CC(=O)NCc4ccccc4)c3c2c1", "activity change, negative = cytotoxicity": -5.08}
{"smiles": "Cc1nnc(NC(=O)CSc2nc3c([nH]c4ccccc43)c(=O)n2-c2cccc(Cl)c2)s1", "activity change, negative = cytotoxicity": -0.819}
{"smiles": "Cc1ccc(C(=O)N2CCCCCC2)cc1Br", "activity change, negative = cytotoxicity": 4.16}
{"smiles": "COc1ccc(-c2ccc(=O)n(CC(=O)Nc3ccc(Br)cc3F)n2)cc1", "activity change, negative = cytotoxicity": -22.2}
{"smiles": "CCCCn1c(=N)c(S(=O)(=O)c2ccccc2)cc2c(=O)n3cccc(C)c3nc21", "activity change, negative = cytotoxicity": -0.99}
{"smiles": "Cc1ccc(-c2nc(S(=O)(=O)c3ccc(C)cc3)c(N3CCCCCC3)o2)cc1", "activity change, negative = cytotoxicity": 8.12}
{"smiles": "Cn1c(=NC(=O)c2cnccn2)sc2ccccc21", "Potency": "15.8 µM (active)"}
{"smiles": "COc1ccccc1CNC(=O)C(=O)NCC(c1cccs1)S(=O)(=O)c1cccs1", "note": "(stereo not given)", "activity change, negative = cytotoxicity": -2.8}
{"smiles": "Cc1cccc(-n2ncc3c(N4CCc5ccccc54)ncnc32)c1", "activity change, negative = cytotoxicity": -4.6}
{"smiles": "CCC1(C)CC(=O)c2c(ccc3oc(C(=O)Nc4ccc(C(C)=O)cc4)c(C)c23)O1", "note": "(stereo not given)", "activity change, negative = cytotoxicity": -8.14}
{"smiles": "O=C(CSc1oc(-c2ccc(F)cc2)nc1S(=O)(=O)c1ccc(Br)cc1)NC1CCCCC1", "activity change, negative = cytotoxicity": -3.41}
{"smiles": "CCc1ccc(CNC(=O)C2CCN(c3nn4cc(-c5ccc(F)cc5)nc4s3)CC2)cc1", "activity change, negative = cytotoxicity": -3.23}
{"smiles": "O=C1CCCc2cc(S(=O)(=O)N3CCCC(C(=O)NCc4ccccc4)C3)ccc2N1", "note": "(stereo not given)", "activity change, negative = cytotoxicity": -8.7}
{"smiles": "Cc1cc(/C=N/n2cnnc2)c(C)n1-c1cccc(C(=O)O)c1", "activity change, negative = cytotoxicity": -3.07}
{"smiles": "CCOc1ccccc1N(CC)C(=O)c1cc2ccc3cccnc3c2[nH]1", "activity change, negative = cytotoxicity": 40.2}
{"smiles": "CCOc1ccc(-c2nonc2NC(=O)c2oc3ccc(C)cc3c2C)cc1OCC", "activity change, negative = cytotoxicity": -3.06}
{"smiles": "COC(=O)c1ccc2c(=O)n(CC3CCCO3)c(=S)[nH]c2c1", "note": "(stereo not given)", "activity change, negative = cytotoxicity": 6.83}
{"smiles": "Cc1ccc(-c2cnc(NCc3ccc(C(C)C)cc3)n2C)cc1", "activity change, negative = cytotoxicity": -10.2}
{"smiles": "O=C(Nc1cccc(NC(=O)c2ccco2)c1)c1cnccn1", "activity change, negative = cytotoxicity": -6.2}
{"smiles": "O=C(CCc1cn(Cc2ccc(F)cc2)c2ccccc12)NC1CCCCC1", "activity change, negative = cytotoxicity": 1.41}
{"smiles": "Cc1ccc2cc3cc(C(=O)N4CCCCCC4)oc3nc2c1", "Potency": "10 µM (active)"}
{"smiles": "CCc1ccc(NC(=O)CN2CCSc3ccc(S(=O)(=O)N4CCCC4)cc32)cc1", "activity change, negative = cytotoxicity": 10.3}
{"smiles": "CCCCc1nn2c(=O)cc(COC(=O)c3ccccc3NC(=O)C(C)(C)C)nc2s1", "activity change, negative = cytotoxicity": -3.39}
{"smiles": "Cc1ccc(CSc2nc3cccnc3n2Cc2ccc(C(=O)NC3CC3)cc2)cc1", "Potency": "2.24 µM (active)"}
{"smiles": "COc1ccccc1CNC(=O)c1ccc(NC(=O)N2CC(C)Sc3ccccc32)cc1", "note": "(stereo not given)", "activity change, negative = cytotoxicity": -4.08}
{"smiles": "Cc1cc(C)c(NC(=O)CCc2c(C)nc3c(c(C)nn3C(C)(C)C)c2C)c(C)c1", "activity change, negative = cytotoxicity": 7.76}
